# Assay results from PubChem BioAssay (NCATS).
# Records with an inconclusive call do not appear. Where a call stands in place of a potency, no number is given. Active and inactive are the calls of the source. Unless noted, calls come from the whole dose curve; as a rule, active = well fitted curve in the direction sought with a large enough effect; inconclusive = small, poorly fitted or top-dose-only effect, or another doubt; inactive = no such curve, though single readings can be large; an effect the other way counts as inactive or inconclusive.
# Legend:
# [1] = HEK-293 Cancer Cell Toxicity qHTS against the NCATS CANVASS Library (AID 1347355); note: nearly all actives have a fitted effect of over 65% in size; note: potency is the fitted concentration of half-maximal effect
# Procedure, shortened: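 1000 cells/well, 4 h pre-incubation 37 °C/5% CO2; 11-pnt titration; 72 h; CellTiter-Glo 15 min RT, luminescence.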
# [2] = HPAF-II 24hr Apoptosis Induction qHTS against the NCATS CANVASS Library (AID 1347356)
# Procedure, shortened: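 500 HPAF-II cells/well; compounds in 11-pnt qHTS; 24 h, 37 C/5% CO2; Caspase-Glo 3/7 added, 15 min RT dark; luminescence read. Doxorubicin control.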
# [3] = HEK293 18hr Apoptosis Induction qHTS against the NCATS CANVASS Library (AID 1347357)
# Procedure, shortened: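 Caspase-Glo 3/7 luminescence (15 min, room temperature) measured apoptosis after an 18-hour, 37 degrees C exposure of HEK293 cells (500 cells/well) to compounds in 11 points.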
# [4] = HPAF-II 12hr Apoptosis Induction qHTS against the NCATS CANVASS Library (AID 1347358)
# Procedure, shortened: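 Caspase-Glo 3/7 luminescence (DEVD substrate) reports caspase activity in HPAF-II cells after 12 h compound treatment at 37 degrees C. Compounds were tested in an 11-point series. Doxorubicin served as control.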
# [5] = HEK293 12hr Apoptosis Induction qHTS against the NCATS CANVASS Library (AID 1347361)
# Procedure, shortened: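 HEK293 cells (500/well, DMEM + 10% FBS) were exposed to natural products across an 11-point series for 12 hours at 37 degrees C. Caspase-3/7 activity was then measured with DEVD luciferase luminescence after 15 min at room temperature.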
# [6] = biological target: Luciferin 4-monooxygenase (Photinus pyralis) (UniProt P08659); test: Firefly luciferase counterscreen qHTS: Assay Interference Panel against the NCATS CANVASS Library (AID 1347363); note: series mostly up to about 57 µM
# Procedure, shortened: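 Purified P. pyralis luciferase (0.04 ug/mL, 4x reagent) added to Tris-acetate buffer with 0.013 mM D-luciferin, 0.013 mM ATP and 13.3 mM Mg-acetate; compounds preincubated 15 min, then luminescence read after 5 min, RT.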
# [7] = KB-8-5-11 Cancer Cell Toxicity qHTS against the NCATS CANVASS Library (AID 1347364); note: nearly all actives have a fitted effect of over 75% in size; note: potency is the fitted concentration of half-maximal effect
# Procedure, shortened: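 CellTiter-Glo luminescence after 72 h exposure; 500 KB-8-5-11 cells/well, DMEM/10% FBS, 37C, 5% CO2; compounds in 11-pt qHTS. Follow-up confirmation included medium with 1uM tariquidar.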
# [8] = KB-3-1 Cancer Cell Toxicity qHTS against the NCATS CANVASS Library (AID 1347366); note: nearly all actives have a fitted effect of over 75% in size; note: potency is the fitted concentration of half-maximal effect
# Procedure, shortened: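 CellTiter-Glo luminescence measured viability after 72 h at 37C. KB-3-1 cells were seeded at 500 per well in DMEM/10% FBS.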
# [9] = qHTS for ATAD5 Agonist screened against the NCATS CANVASS Library (AID 1347367);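 note: luciferase reporter driven by ATAD5 which rises upon DNA damage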; note: potency is the fitted concentration of half-maximal effect
# Procedure, shortened: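 Genotoxicity via ATAD5-luciferase luminescence after 16 h compound exposure (11-point series) at 37C in HEK293T-ATAD5 cells. CellTiter-Fluor viability read precedes the luminescence read; MMS serves as positive control.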
# [10] = J3T Cancer Cell Toxicity qHTS against the NCATS CANVASS Library (AID 1347371); note: potency is the fitted concentration of half-maximal effect
# Procedure, shortened: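 Dog glioma J3T, 500 cells/well; cpd 11-pt qHTS; 72 hr, 37C/5% CO2; CellTiterGlo ATP luminescence readout.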
# [11] = biological target: Nuclear receptor subfamily 1 group I member 3 (Homo sapiens) (UniProt Q14994); test: qHTS for Constitutive Androstane Receptor (CAR) Agonist screened against the NCATS CANVASS Library (AID 1347373);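 note: every well also contained 1.5 µM PK11195 alongside the test compound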; note: potency is the fitted concentration of half-maximal effect
# Procedure, shortened: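 Luciferase read-out (ONE-Glo, 30 min RT) of CYP2B6-2.2kb promoter activity in double-stable HepG2-hCAR cells after 24hr compound exposure with 1.5uM PK11195 present; viability measured first by CellTiter-Fluor.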
# [12] = 10-beta competent E. coli microbial cell viability qHTS against the NCATS CANVASS Library (AID 1347376); note: series mostly up to about 46 µM
# Procedure, shortened: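 Luminescence from BacTiter-Glo ATP detection served as the viability read-out; bacteria (0.2 OD) had been incubated overnight at 37C with pin-transferred compounds at 11 concentrations.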
# [13] = DH5-alpha competent E. coli microbial cell viability qHTS against the NCATS CANVASS Library (AID 1347377); conditions: outcome: dose series up to 46.1 µM unless noted
# Procedure, shortened: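 Luminescent ATP read-out (BacTiter-Glo, 20 min RT) after overnight 37C culture of DH5-alpha E. coli with compounds; daunomycin control at 0.2 nM–9.2 uM final.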
# [14] = qHTS for H2AX Agonists against the NCATS CANVASS Library (AID 1347378)
# Procedure, shortened: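 Phospho-H2AX (S139) in CHO-K1 lysates measured by HTRF, reported as 665/615 nm emission ratio after 24 hr antibody incubation at room temperature. Cells were first treated with a compound series for 3 hr at 37C (0.76% DMSO final).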
# [15] = Inflammasome Signaling qHTS Counterscreen: IL-1-beta AlphaLISA counterscreen against the NCATS CANVASS Library (AID 1347381);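 note: cell-free check with purified IL-1β in medium and no THP-1 cells; series mostly up to about 57 µM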
# Procedure, shortened: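 Here, no cellular stimulation occurs; compounds in an 11-point series meet 4 pg purified IL-1-beta directly. Bead-based AlphaLISA detection follows (1 h acceptor/antibody, then 30 min donor, dark, room temperature), with excitation at 680 nm.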
# [16] = Cytotoxicity qHTS for assessment of Hepg2 cells membrane integrity screened against the NCATS CANVASS Library (AID 1347387)
# Procedure, shortened: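 LDH release read by fluorescence (560 nm ex/590 nm em) after CytoTox-ONE addition and 10 min RT; signal tracks lysed cells. HepG2, 2000 cells/well, plated overnight; compound 5 hr, 37C, 5% CO2, final 0.59 nM - 46 uM, 11 points.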
# [17] = qHTS for activators of dead-cell proteases activity screened against the NCATS CANVASS Library (AID 1347392);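 note: luminescence from protease leaking out of membrane-damaged cells cleaving impermeant substrate; rising signal means more cytotoxicity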
# Procedure, shortened: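 HepG2, 2000 cells/well, 18 h attach; cpd 11-pt, 5 h 37C 5% CO2; CytoTox-Glo (AAF-aminoluciferin) 15 min RT; luminescence read.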
# [18] = Redox Reaction Profiling qHTS: Assay Interference Panel against the NCATS CANVASS Library (AID 1347401)
# Procedure, shortened: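 Fluorescence read-out (525 nm excitation, 598 nm emission) at time zero and after 15 min in the dark tracked resorufin formation. Mix: 5 uM resazurin, 200 uM DTT, HEPES pH 7.3 buffer with NaCl.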
# [19] = qHTS for inhibitors of Rabies Virus screened against the NCATS CANVASS Library (AID 1347402; calls by dose curve; note: series mostly up to about 46 µM)
# Luciferin 4-monooxygenase (Photinus pyralis), sequence (P08659 whole entry, looked up): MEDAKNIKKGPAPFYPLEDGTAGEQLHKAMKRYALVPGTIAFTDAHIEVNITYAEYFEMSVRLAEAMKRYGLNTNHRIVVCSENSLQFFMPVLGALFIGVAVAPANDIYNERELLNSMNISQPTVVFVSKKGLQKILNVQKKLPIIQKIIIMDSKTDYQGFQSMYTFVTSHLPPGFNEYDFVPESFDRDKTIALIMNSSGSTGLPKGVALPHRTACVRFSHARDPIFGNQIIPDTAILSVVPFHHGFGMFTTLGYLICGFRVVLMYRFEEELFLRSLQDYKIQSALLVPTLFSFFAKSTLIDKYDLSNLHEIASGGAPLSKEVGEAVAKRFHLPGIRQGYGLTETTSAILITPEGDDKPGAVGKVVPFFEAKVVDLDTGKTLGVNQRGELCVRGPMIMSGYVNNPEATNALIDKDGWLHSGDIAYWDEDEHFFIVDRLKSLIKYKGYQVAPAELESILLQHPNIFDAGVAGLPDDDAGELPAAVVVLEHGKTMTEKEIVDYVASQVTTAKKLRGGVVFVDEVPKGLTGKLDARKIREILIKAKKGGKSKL
# Nuclear receptor subfamily 1 group I member 3 (Homo sapiens), sequence (Q14994 whole entry, looked up): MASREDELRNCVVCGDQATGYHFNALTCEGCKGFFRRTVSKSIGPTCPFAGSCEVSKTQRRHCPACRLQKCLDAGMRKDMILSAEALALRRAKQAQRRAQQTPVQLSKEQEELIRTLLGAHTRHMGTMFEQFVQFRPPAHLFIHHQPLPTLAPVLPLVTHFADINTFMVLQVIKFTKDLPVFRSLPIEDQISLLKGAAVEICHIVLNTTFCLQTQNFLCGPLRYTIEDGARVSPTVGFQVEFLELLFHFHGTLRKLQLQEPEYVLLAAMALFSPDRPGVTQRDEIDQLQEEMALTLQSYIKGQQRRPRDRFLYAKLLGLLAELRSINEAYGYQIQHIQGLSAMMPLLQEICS
Compound,Potency [1],outcome [2],outcome [3],outcome [4],outcome [5],Potency [6],Potency [7],Potency [8],Potency [9],Potency [10],Potency [11],outcome [12],outcome [13],Potency [14],outcome [15],outcome [16],outcome [17],Potency [18],outcome [19]
CC[C@@H]1CN2CCC3(Nc4cccc(OC)c4C3=O)[C@@H]2C[C@@H]1/C(=C\OC)C(=O)OC (stereo partly drawn),inactive,inactive,inactive,inactive,inactive,inactive,inactive,inactive,inactive,inactive,inactive,inactive,inactive,inactive,inactive,inactive,inactive,inactive,inactive
C=C[C@H]1CN2CCc3c([nH]c4cccc(OC)c34)[C@@H]2C[C@@H]1/C(=C\OC)C(=O)OC,18700 nM (active),inactive,inactive,inactive,inactive,inactive,inactive,–,inactive,inactive,inactive,inactive,inactive,inactive,inactive,inactive,inactive,inactive,–
CO[C@H]([C@@H](C)[C@H]1O[C@]1(C)C[C@H](C)/C=C/C=C(\C)[C@H]1O[C@@H](CC(=O)O)CC[C@@H]1C)[C@@H](C)O,20.9 nM (active),inactive,inactive,inactive,inactive,inactive,26.4 nM (active),26.4 nM (active),46.7 nM (active),20.9 nM (active),105 nM (active),inactive,inactive,inactive,inactive,inactive,inactive,inactive,inactive
C[C@]12CCC3[C@@H](CC[C@@H]4C[C@@H](O)CC[C@]34CO)[C@@]1(O)CC[C@@H]2C1=CC(=O)OC1 (stereo partly drawn),1870 nM (active),inactive,inactive,inactive,inactive,inactive,935 nM (active),1320 nM (active),inactive,2960 nM (active),inactive,inactive,inactive,inactive,inactive,inactive,inactive,inactive,–
